The list is not random: actives were taken first. Their share in the collection is about 17%.
TGFb SMAD3 inh: inhibitors of TGF-b signaling; HepG2 CAGA-GFP TGF-b/SMAD3 reporter, GFP fluorescence, 18 h; TGF-beta stimulated, 500 pg/mL final; Potency, µM (doses to about 46.1 µM), for inactives: top-dose activity, negative = inhibition, hits mostly inhibitors; 1.2% of 410,000 active; AID 588855; note: % is set by controls: 0 for no effect and ±100 for the full control effect; nearly all actives have a fitted effect of over 65% in size
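HEPG2 CAGA-GFP cells (1000/well, DMEM with 1% FBS) were pre-incubated 2 h at 37 degrees C, given compound by pin tool, then stimulated with TGF-beta at 500 pg/mL final for 18 h before per-cell GFP fluorescence imaging.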
HepG2 viability: counter-screen for TGF-b inhibitors: cytotoxicity in HepG2 cells | HepG2 CAGA-GFP viability, ATP luminescence, 18 h | Potency, µM (highest dose often 46.1 µM), for the others: top-dose activity change, negative = cytotoxicity, hits mostly cytotoxic | 0.76% of 410,000 active | AID 588856
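HepG2 CAGA-GFP cells (1000/well, DMEM with 1% FBS) received compound, then TGF-beta at 500 pg/mL final, and were incubated 18 hours at 37 degrees C. Viability was read by CellTiter-Glo luminescence. Media-only wells were set as complete cell-killing and DMSO as no toxicity.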
ATXN2 expr inh: inhibitors of ATXN2 expression; Potency, µM (doses to about 57 µM), for the others: top-dose activity change, negative = inhibition, most hits filed as inhibitors; 0.72% of 360,000 active; HEK-293 ATXN2-luciferase reporter, luminescence, 24 h; note: % is set by controls: 0 for no effect and ±100 for the full control effect; nearly all actives have a fitted effect of over 55% in size
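ATXN2-luciferase reporter cells (luciferase flanked by upstream and downstream ATXN2 gene portions) were treated 24 h at 37 °C with compounds at up to 57 uM. SteadyGlo luminescence gave expression; GF-AFC fluorescence gave viability.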
TDP1 cell noCPT: qHTS for Inhibitors of human tyrosyl-DNA phosphodiesterase 1 (TDP1): qHTS in cells in absence of CPT; Potency, µM (series often up to 46.2 µM), inactives show at the top dose activity change, negative = growth inhibition, actives largely listed as inhibitors; DT40 Tdp1-/- hTDP1 cells, no CPT, ATP luminescence, 48 h; 15% of 420,000 active; note: % is set by controls: 0 for no effect and ±100 for the full control effect; nearly all actives have a fitted effect of over 55% in size
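No-CPT arm: Tdp1-/-;hTDP1 DT40 cells (400/well) plus compounds, incubated ≥48 hr at 37 °C. Readout CellTiter-Glo luminescence.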
ATXN viability: viability counter-screen for ATXN expression inhibitors. S2 cells (HEK-293 line with an ATXN2-luciferase reporter) viability, CellTiter-Fluor protease fluorescence, 24 h. AID 651635. 0.49% of 400,000 active. Potency, µM (titrated, usually from 56.7 µM), most hits filed as cytotoxic; note: nearly all actives have a fitted effect of over 40% in size
TDP1 cell CPT: growth inhibition of DT40 Tdp1-/-;hTDP1 cells with camptothecin (screen for TDP1 inhibitors); Potency, µM (top dose mostly 46.2 µM), for the others: at the top dose activity change, negative = growth inhibition, most hits filed as inhibitors; chicken DT40 Tdp1-/-;hTDP1 cells + 20 nM CPT, ATP luminescence, 48 h; 12% of 420,000 active; note: % is set by controls: 0 for no effect and ±100 for the full control effect; nearly all actives have a fitted effect of over 55% in size
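Chicken DT40 Tdp1-/- cells stably complemented with human TDP1 were seeded at 400 cells/well in medium containing 20 nM camptothecin, exposed to pin-transferred compounds, and grown at 37 °C for at least 48 hr. Viability was read as ATP luminescence.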
* = called active by the depositor; i = inactive; ? = inconclusive; · = not tested or not shown. Calls come from the whole dose curve; as a rule, active = well fitted curve in the direction sought with a large enough effect; inconclusive = small, poorly fitted or top-dose-only effect, or another doubt; inactive = no such curve, though single readings can be large; an effect the other way counts as inactive or inconclusive. Potency is the fitted concentration of half-maximal effect.

SMILES	TGFb SMAD3 inh	HepG2 viability	ATXN2 expr inh	TDP1 cell noCPT	ATXN viability	TDP1 cell CPT
O=C1CCCC(=O)C1CS(=O)(=O)c1ccccc1	4%	-14%	14%	8%	i	-9%
Cc1nnc(SCC(=O)Nc2nonc2C)s1	9%	5%	-1%	-13%	i	-2%
Oc1ccc2ccccc2c1CNc1ccc(Br)cc1	?	-57%	6%	?	i	16µM*
Cc1ccc(S(=O)(=O)N2[C@H](c3cccc(Cl)c3)CC(=O)[C@@H]3CN(S(=O)(=O)c4ccccc4C)[C@H](c4ccc(Cl)cc4)C[C@@H]32)cc1	-2%	3%	4%	-10%	?	-12%
CCc1nc2ccc(C(=O)N3CCN(C(=O)c4ccco4)CC3)cn2c1N(CCC(C)C)CCN(C)C	9%	4%	-1%	3%	i	4%
CCN(CCNC(=O)C1CCCN(c2ncnc3c2nc2n3CCCCC2)C1)Cc1ccccc1 (stereo not given)	-6%	-23%	·	26µM*	i	?
Cc1cnc(CNC(=O)c2c3n(c(C)cc2=O)-c2ccccc2SC(c2ccsc2)C3)cn1 (stereo not given)	·	·	·	-7%	i	-10%
CC(=O)Nc1c(C)nn(-c2ccccc2)c1N1CCC(C(=O)Nc2ccccc2F)CC1	-3%	-14%	·	-13%	·	14%
CN1C(=S)SC(N(O)C(=O)Nc2ccc(Cl)c(Cl)c2)C1(C)C (stereo not given)	?	-38%	-14%	16µM*	i	21µM*
Cc1ccc(C)c(OCCCn2c(-c3ccc(Cl)cc3)nc3ccccc3c2=O)c1	-1%	-27%	-1%	-2%	i	-10%
COCC(=O)Nc1c(C(=O)Nc2ccc(C)cc2)oc2ccccc12	-1%	-5%	65%	?	i	7%
CC1SC(=S)N(c2ccc(N(C)C)cc2)C1=O (stereo not given)	16µM*	-75%	-21%	-20%	i	?
O=C(O)c1cncc(SCc2ccccc2)n1	15%	10%	-12%	16%	i	-4%
CCCC(=O)c1ccc(N2CCN(C(=O)c3ccc(Br)cc3)CC2)c(F)c1	-13%	-3%	-20%	7.3µM*	i	23µM*
CCc1ccc(NC(=O)CSc2nnc(-c3nonc3NC(C)=O)n2-c2ccccc2)cc1	-33%	-22%	-35%	?	?	?
COc1ccc(C(=O)/C=C/c2ccc(OC3CSC3)cc2)cc1OC	?	-2%	?	18µM*	i	?
CC1=NN(c2nc(-c3ccc(C)cc3)cs2)C(=O)C1N=Nc1cccc(O)c1 (stereo not given)	-19%	-11%	-4%	16µM*	i	?
COc1ccc(NC(=O)CN(C)C(=O)c2cccc(S(=O)(=O)N3CCCc4ccccc43)c2)cc1	-23%	0%	10%	-22%	i	10µM*
CCCC(c1nnnn1Cc1ccc(OC)cc1)N1CCN(c2ccccc2OC)CC1 (stereo not given)	?	-32%	-8%	21µM*	i	?
c1ccc(CN2CCC3CC2c2c3cccc2N2CCOCC2)cc1 (stereo not given)	-3%	-3%	10%	15µM*	i	?
CCN1C(=O)N[C@@H](c2ccccc2)[C@@H](C(=O)OC)[C@H]1C	-5%	4%	11%	-1%	i	-18%
CCN(CC)c1cc2c(c3c1ccn3C)C1CCC2O1 (stereo not given)	-10%	2%	-8%	-18%	i	-11%
O=S1(=O)C=CC(Sc2nc3ccccc3[nH]2)C1 (stereo not given)	-3%	1%	13%	21µM*	i	13µM*

Source: PubChem (National Center for Advancing Translational Sciences (NCATS))
